The source of these data is paper PMC6919601, “Identification of Plasmodium dipeptidyl aminopeptidase allosteric inhibitors by high throughput screening” (PLoS ONE, 2019).

Structures are written as SMILES. Values joined by “and” are separate entries in the source; they are usually repeats but may differ in a detail not shown here. Identical values can stand only once. Screen size: about 110,000 compounds; about 230 (0.21%) showed an effect of 50% or more. Shown is part of a subset that was picked to be rich in strong results.
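Further: 30 min substrate incubation versus DMSO and 10 µM JCP410 controls.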

Sequence of DPAP1 (Q8IIJ9 whole entry, looked up): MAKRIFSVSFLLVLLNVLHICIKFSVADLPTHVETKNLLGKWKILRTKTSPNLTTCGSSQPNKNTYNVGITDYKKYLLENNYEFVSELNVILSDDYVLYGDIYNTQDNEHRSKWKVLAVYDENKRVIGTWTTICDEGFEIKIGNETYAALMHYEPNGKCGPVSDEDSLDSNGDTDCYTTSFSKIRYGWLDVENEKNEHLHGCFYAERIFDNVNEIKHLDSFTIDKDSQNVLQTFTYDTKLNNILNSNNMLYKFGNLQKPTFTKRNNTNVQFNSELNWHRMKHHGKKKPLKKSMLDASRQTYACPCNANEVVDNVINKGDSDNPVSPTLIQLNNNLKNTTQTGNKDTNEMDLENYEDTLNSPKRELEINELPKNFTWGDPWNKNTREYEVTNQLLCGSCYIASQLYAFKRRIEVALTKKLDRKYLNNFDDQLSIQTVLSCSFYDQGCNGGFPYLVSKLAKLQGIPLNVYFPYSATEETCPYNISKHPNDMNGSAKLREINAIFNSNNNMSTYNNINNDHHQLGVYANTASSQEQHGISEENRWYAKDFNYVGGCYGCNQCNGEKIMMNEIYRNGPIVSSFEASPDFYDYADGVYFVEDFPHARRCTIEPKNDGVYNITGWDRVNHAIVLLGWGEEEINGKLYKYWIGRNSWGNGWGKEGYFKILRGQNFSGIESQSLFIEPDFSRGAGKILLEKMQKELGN

This experiment has as its target DPAP1 (Plasmodium falciparum, UniProt Q8IIJ9). Description: primary screen, percent inhibition; read by cleavage of a fluorogenic dipeptide substrate; higher = more effect of the substance. Details: species or system P. falciparum D10 trophozoite lysates; single well.
On to `C=CCSc1nc(N)c(C#N)c(CC)c1C#N`, for which the “% Inhibition @ 10 uM” value is given as 65.5%.

For the compound `Cn1cc(Br)c(C(=O)Nc2sc3c(c2C(N)=O)CCCCC3)n1`, the “% Inhibition @ 10 uM” value came to 51.9%. With `CC(C)n1c(-c2ccccc2)nc2ccccc21` the figure was -0.769%; with `CCOC(=O)c1sc(C)c2c(O)nc(-c3ccccc3)nc12`, -1.47%; with `N#Cc1c(C(F)(F)F)cc(-c2cccs2)nc1SCc1ccncc1`, 57.7%. With `CCc1nnc(NC(=O)c2sc3nc(-c4cccs4)cc(C(F)(F)F)c3c2N)s1` the figure was 0.487%.

Turning to `Cc1nc2c(C(=O)n3ccnc3)cnn2c(C)c1Cc1ccccc1Cl`, the “% Inhibition @ 10 uM” value is given as -0.406%. For `c1ccc(CN2CCn3c4c(c5ccccc53)CCCC42)cc1` (stereo not drawn), the “% Inhibition @ 10 uM” value is listed as -1.25%. With `O=C(Nc1nccs1)c1ccc(COc2ccccc2Cl)o1` the figure was -5.98%; with `N#Cc1c(C(F)(F)F)cc(-c2cccs2)nc1SCC(=O)Nc1ccc(C(N)=O)cc1`, -7.55%. The figure for `N=c1n(CCOc2ccccc2)c2ccccc2n1CCN1CCOCC1` is -6.25%; for `O=C(Nc1ccc([N+](=O)[O-])cc1)c1ccc(-c2ccccc2)cc1` it is 2.62%; for `O=C(/C=C/c1ccco1)c1ccc(C(=O)/C=C/c2ccco2)cc1` it is -0.268%. With `COc1ccccc1CNC(=O)Cn1nc(C)n2c(cc3c(OC)cccc32)c1=O` the figure was -3.47%; with `COc1ccccc1-c1coc2cc(OCC(=O)O)ccc2c1=O`, -1.92%; with `CCN(CC)C1=NC(C(F)(F)F)(C(F)(F)F)N=C(c2ccc(OC)cc2)O1`, -3.53%.

Turning to `CN(C)c1ccc(/C=C(\C#N)c2nc(-c3ccc(-c4ccccc4)cc3)cs2)cc1`, the “% Inhibition @ 10 uM” value is 5.77%. The figure for `CCCCCOc1ccc(C2NC(C(=O)O)CS2)cc1` (stereo not drawn) is -2.54%; for `CC(NCC(O)Cn1nnnc1-c1ccccc1)c1ccccc1` (stereo not drawn) it is 2.5%. The figure for `CN1CSC2=C(C#N)C(c3ccccc3Cl)CC(=O)N2C1` (stereo not drawn) is 56.6%; for `COC(=O)c1cc(O)nc(SCc2cccc(C)c2)n1` it is 4.47%. With `CC(c1ccccc1)N1CSC2=C(C#N)C(c3ccc(Cl)cc3)CC(=O)N2C1` (stereo not drawn) the figure was 73.1%; with `CCCCN(CC)C(=O)c1cc2cc3cc(OC)ccc3nc2s1`, -1.55%; with `CCOC(=O)N1CCN(C(=O)CSc2nc(-c3ccc(C)cc3)cn2-c2ccc(OC)cc2)CC1`, 77.3%.

As to `Cc1cccc(C)c1-n1c(C)cc(/C=C2\C(=N)N3N=C(S(C)(=O)=O)SC3=NC2=O)c1C`, the “% Inhibition @ 10 uM” value came to 5.1%. The figure for `COCc1cc(C)nc(S)c1C#N` is 43.7% and 44.2%; for `COc1ccc(-c2cc(-c3ccccc3)nc(SCC(=O)N3CCOCC3)c2C#N)cc1` it is 5.24%. The figure for `Cc1cc(C)c2c(=O)n(CC(=O)NCc3ccccc3Cl)sc2n1` is 83.7%; for `Cc1nn(C)c(C)c1/C=C(/C(=O)C(C)C)n1cncn1` it is 0.00706%. The figure for `COc1ccc2nc3sc(C(=O)NCCN4CCOCC4)cc3cc2c1` is 3.07%; for `CC1=C(C)CC(C(=O)NCc2ccc(F)cc2)C(C(=O)O)C1` (stereo not drawn) it is 8.6%.

With `CCc1[nH]c2ccccc2c1C(C)c1cccnc1` (stereo not drawn), the “% Inhibition @ 10 uM” value was -4.49%. With `Cc1ccc(-c2cc(C(F)F)n3ncc(C(=O)N4CCc5ccccc5C4)c3n2)cc1`, the “% Inhibition @ 10 uM” value amounted to 0.778%. The figure for `O=C(CNS(=O)(=O)c1ccc(Br)s1)N1CC=C(c2ccccc2)CC1` is 3.27%. The figure for `COc1ccc(CN2CCN(Cc3cccc(C)c3)CC2)c(OC)c1OC` is 53.3%; for `Cc1cc(C)c(C)c(C2C(C#N)=C(N)SC(N)=C2C#N)c1C` it is 4.22%. For the compound `CCOc1ccc2c3c(c(=O)oc2c1)CCC3`, the “% Inhibition @ 10 uM” value was -3.38%. The figure for `N#Cc1c(C(F)(F)F)cc(-c2cccs2)nc1SCC(=O)Nc1nccs1` is 0.121%. As for `Cc1nnc2c(Oc3ccc(-c4ccccc4)cc3)nc3ccccc3n12`, the “% Inhibition @ 10 uM” value is on record as -7.23%. For the compound `COc1ccc(CCNC(=O)c2noc3c2COc2ccc(C)cc2-3)cc1OC`, the “% Inhibition @ 10 uM” value is reported as -4.07%. With `NC(=O)c1c(NC(=O)C2CC2)sc2c1CCCCCC2` the figure was 5.39%. Consider `CCc1c(C#N)c(N)nc(SCc2ccccc2)c1C#N`, for which the “% Inhibition @ 10 uM” value is reported as 42.7%. With `COc1ccc(CC(=O)Nc2sc3c(c2C(N)=O)CCCCC3)cc1OC` the figure was 57%. With `Cc1ccc(OC(C)C(=O)N(Cc2ccccc2)C2CCS(=O)(=O)C2)cc1C` (stereo not drawn) the figure was 0.561%; with `O=C1C(c2ccccc2)=C(c2ccccc2)C(=O)N1O`, 3.25%. Consider `O=C1/C(=C/c2ccc3nccnc3c2)CC/C1=C\c1ccc2nccnc2c1`, for which the “% Inhibition @ 10 uM” value is -0.503%. For `CCc1nc2ccccc2c(NC(=O)CN2CCCC2)c1C`, the “% Inhibition @ 10 uM” value worked out at -4.96%. The figure for `Cc1nnc2c(NCc3ccc4c(c3)OCO4)nc3ccc(C(=O)c4ccccc4)cc3n12` is 79.7%; for `CC(Oc1ccc(F)cc1)C(=O)Nc1sc2c(c1C(N)=O)CCC2` (stereo not drawn) it is 2.44%. `Cc1ccc2c(c1)-c1onc(C(=O)NCCC(C)C)c1CO2`: the “% Inhibition @ 10 uM” value is 1.14%. The figure for `Cc1c(CC(C)C)nc(N)c(C#N)c1-c1ccccc1` is 99.3%.
